Measurements: ChEMBL document CHEMBL1157539, “Thousands of chemical starting points for antimalarial lead identification” (Nature, 2010)

Columns and labels:
Type in all cases: functional
Plasmodium falciparum [1] = test: GSK_TCMDC: Inhibition of Plasmodium falciparum 3D7 in whole red blood cells, using parasite LDH activity as an index of growth. Test compounds present at 2uM
Plasmodium falciparum [2] = test: GSK_TCMDC: Inhibition of Plasmodium falciparum Dd2 in whole red blood cells, using parasite LDH activity as an index of growth. Test compounds present at 2uM
HepG2 = test: GSK_TCMDC: Percent inhibition of human HepG2 cell line. Test compounds present at 10uM.

Molecule CCCOc1ccccc1C(=O)Nc1nonc1-c1ccc(OCC)c(OCC)c1 has an Inhibition (Plasmodium falciparum [1]) of 99%, an Inhibition (Plasmodium falciparum [2]) of 89% and an Inhibition (HepG2) of 46%.

In the case of O=C(Nc1ccc([N+](=O)[O-])cc1)Nc1cc(C(F)(F)F)ccc1F, the Inhibition (Plasmodium falciparum [1]) is reported as 89%, the Inhibition (Plasmodium falciparum [2]) is reported as 46% and the Inhibition (HepG2) is reported as 8%.

For O=C(/C=C/c1ccc(Cl)c(Cl)c1)NCCCCCN1CCC(NC(=O)c2ccc(F)cc2)CC1, the Inhibition (Plasmodium falciparum [1]) was 100%, the Inhibition (Plasmodium falciparum [2]) was 13% and the Inhibition (HepG2) was 14%.

Molecule CC(C)NCc1ccc(-c2cccc(CN3CCC(c4ccccc4)CC3)c2)c(C(=O)NCC2CCCCC2)c1.O=C(O)C(F)(F)F has an Inhibition (Plasmodium falciparum [1]) of 98%, an Inhibition (Plasmodium falciparum [2]) of 76% and an Inhibition (HepG2) of 42%.

In the case of Cc1cccc2nc(-c3cccc(-c4ccc(NC(=O)CC5NC(=O)c6ccccc65)cc4)c3)[nH]c12 (stereo unspecified), the Inhibition (Plasmodium falciparum [1]) is reported as 100%, the Inhibition (Plasmodium falciparum [2]) is reported as 67% and the Inhibition (HepG2) is reported as 30%.

CCC[C@@H]([C@@H](CC1CCCCC1)C(=O)NC(C(=O)Nc1nccs1)C(CC)c1ccccc1)N(O)C=O (stereo partly specified) showed an Inhibition (Plasmodium falciparum [1]) of 89%, an Inhibition (Plasmodium falciparum [2]) of 19% and an Inhibition (HepG2) of 50%.

Work on Fc1ccc(CNc2nc(-c3ccc(F)c(C(F)(F)F)c3)n(-c3cccc(C(F)(F)F)c3)n2)cc1 yielded an Inhibition (Plasmodium falciparum [1]) of 95%, an Inhibition (Plasmodium falciparum [2]) of 80% and an Inhibition (HepG2) of 0%.

COc1ccc2nccc(N3CCN(CCNCc4ccc5c(n4)NC(=O)CS5)CC3)c2n1.Cl was tested, and the Inhibition (Plasmodium falciparum [1]) was 100%, the Inhibition (Plasmodium falciparum [2]) was 67% and the Inhibition (HepG2) was 10%.

O=C(Cn1c(CCc2cccc(F)c2F)cc(=O)c2ccccc21)N(Cc1ccc(-c2ccc(C(F)(F)F)cc2)cc1)C1CCN(CCN2CCOCC2)CC1.O=C(O)C(O)C(O)C(=O)O showed an Inhibition (Plasmodium falciparum [1]) of 100%, an Inhibition (Plasmodium falciparum [2]) of 41% and an Inhibition (HepG2) of 53%.

CN1CCC(C(=O)Nc2cccc(-c3ccc(-c4nc5cc(C(F)(F)F)ccc5[nH]4)cc3)c2)CC1 was tested, and the Inhibition (Plasmodium falciparum [1]) was 100%, the Inhibition (Plasmodium falciparum [2]) was 99% and the Inhibition (HepG2) was 38%.

CC1(C)N=C(N)N=C(N)N1OCc1ccc2ccccc2c1 was tested, and the Inhibition (Plasmodium falciparum [1]) was 94%, the Inhibition (Plasmodium falciparum [2]) was 97% and the Inhibition (HepG2) was 65%.

With Nc1nc(-c2ccccn2)nc(-n2nc(-c3cccc(C(F)(F)F)c3)cc2N)n1.O=C(O)C(F)(F)F the Inhibition (Plasmodium falciparum [1]) was 87%, the Inhibition (Plasmodium falciparum [2]) was 74% and the Inhibition (HepG2) was 14%.

For CCn1c(SCc2ccccc2)nc2c1c(=O)[nH]c(=O)n2C, the Inhibition (Plasmodium falciparum [1]) was 96%, the Inhibition (Plasmodium falciparum [2]) was 30% and the Inhibition (HepG2) was 1%.

CN(CCN)Cc1ccc(-c2ccc(-c3nc4cc(F)ccc4[nH]3)s2)cc1.O=C(O)C(F)(F)F showed an Inhibition (Plasmodium falciparum [1]) of 96%, an Inhibition (Plasmodium falciparum [2]) of 81% and an Inhibition (HepG2) of 31%.

In the case of COc1ccc(-c2cccc(NC(=O)c3ccccc3)c2)cc1CN1CCCN(C)CC1.O=C(O)C(F)(F)F, the Inhibition (Plasmodium falciparum [1]) is reported as 98%, the Inhibition (Plasmodium falciparum [2]) is reported as 25% and the Inhibition (HepG2) is reported as 22%.

In the case of COc1ccc2nccc(N3CCC(CCNCc4ccc5c(n4)NC(=O)CO5)CC3)c2c1.Cl, the Inhibition (Plasmodium falciparum [1]) is reported as 100%, the Inhibition (Plasmodium falciparum [2]) is reported as 50% and the Inhibition (HepG2) is reported as 22%.

Molecule Cn1cncc1C(=O)Nc1ccc(-c2cccc(-c3nc4cc(C(F)(F)F)ccc4[nH]3)c2)cc1 has an Inhibition (Plasmodium falciparum [1]) of 100%, an Inhibition (Plasmodium falciparum [2]) of 3% and an Inhibition (HepG2) of 34%.

CCc1sc(N2CCN(C)CC2)nc1C(=O)NCCc1ccc(Cl)c(Cl)c1.O=C(O)C(F)(F)F was tested, and the Inhibition (Plasmodium falciparum [1]) was 92%, the Inhibition (Plasmodium falciparum [2]) was 49% and the Inhibition (HepG2) was 5%.

With CC(=O)Nc1ccc(C(=O)Nc2cccc(-c3cccc(-c4nc5cc(C(F)(F)F)ccc5[nH]4)c3)c2)cn1 the Inhibition (Plasmodium falciparum [1]) was 100%, the Inhibition (Plasmodium falciparum [2]) was 97% and the Inhibition (HepG2) was 8%.

Molecule Cn1cc(C(=O)Nc2cccc(-c3cccc(-c4nc5ccccc5[nH]4)c3)c2)n(C)c1=O has an Inhibition (Plasmodium falciparum [1]) of 99%, an Inhibition (Plasmodium falciparum [2]) of 60% and an Inhibition (HepG2) of 0%.

In the case of CCc1ccccc1N=C1c2c(cccc2[N+](=O)[O-])C(=O)C1C(C)=O (stereo unspecified), the Inhibition (Plasmodium falciparum [1]) is reported as 99%, the Inhibition (Plasmodium falciparum [2]) is reported as 96% and the Inhibition (HepG2) is reported as 0%.

Work on CC(=O)Nc1ccc(C(=O)Nc2ccc(-c3cccc(-c4nc5cccc(C)c5[nH]4)c3)cc2)cn1 yielded an Inhibition (Plasmodium falciparum [1]) of 99%, an Inhibition (Plasmodium falciparum [2]) of 74% and an Inhibition (HepG2) of 36%.

CCCCc1cc(NCc2ccncc2)nc(Nc2ccc(OC)cc2)n1 gave an Inhibition (Plasmodium falciparum [1]) of 93%, an Inhibition (Plasmodium falciparum [2]) of 22% and an Inhibition (HepG2) of 11%.

With O=C(O)C(F)(F)F.c1cc(CN2CCCCC2)cc(-c2csc(-c3nc4ccccc4[nH]3)c2)c1 the Inhibition (Plasmodium falciparum [1]) was 90%, the Inhibition (Plasmodium falciparum [2]) was 16% and the Inhibition (HepG2) was 26%.

Cc1ccc2[nH]c(C)cc(=NN=Cc3ccc(Cl)cc3)c2c1 showed an Inhibition (Plasmodium falciparum [1]) of 100%, an Inhibition (Plasmodium falciparum [2]) of 35% and an Inhibition (HepG2) of 0%.

In the case of Cc1cccc2nc(-c3ccc(-c4ccc(CN5CCCC(O)C5)cc4)s3)[nH]c12.O=C(O)C(F)(F)F (stereo unspecified), the Inhibition (Plasmodium falciparum [1]) is reported as 100%, the Inhibition (Plasmodium falciparum [2]) is reported as 29% and the Inhibition (HepG2) is reported as 38%.

With O=C(c1cccc(-c2ccc(-c3nc4cc(C(F)(F)F)ccc4[nH]3)cc2)c1)N1CCCCC1CN1CCC(O)C1 (stereo unspecified) the Inhibition (Plasmodium falciparum [1]) was 92%, the Inhibition (Plasmodium falciparum [2]) was 100% and the Inhibition (HepG2) was 19%.
